# Compound activity: PubChem, National Center for Advancing Translational Sciences (NCATS)
# In the library only some 19% were active in any assay of this set; here they are far more common.
# TDP1 inh: TDP1 (human) enzyme inhibition | Q9NUW8 | recombinant TDP1, AlphaScreen DNA substrate cleavage | Potency, µM (doses to about 130 µM), without a hit: top-dose activity change, negative = inhibition, actives largely listed as inhibitors | hit rate 0.28% among 350,000; also: potency is read from the fitted curve at half-maximal effect; nearly all actives have a fitted effect of over 40% in size
# Target sequence (Q9NUW8 whole entry, looked up): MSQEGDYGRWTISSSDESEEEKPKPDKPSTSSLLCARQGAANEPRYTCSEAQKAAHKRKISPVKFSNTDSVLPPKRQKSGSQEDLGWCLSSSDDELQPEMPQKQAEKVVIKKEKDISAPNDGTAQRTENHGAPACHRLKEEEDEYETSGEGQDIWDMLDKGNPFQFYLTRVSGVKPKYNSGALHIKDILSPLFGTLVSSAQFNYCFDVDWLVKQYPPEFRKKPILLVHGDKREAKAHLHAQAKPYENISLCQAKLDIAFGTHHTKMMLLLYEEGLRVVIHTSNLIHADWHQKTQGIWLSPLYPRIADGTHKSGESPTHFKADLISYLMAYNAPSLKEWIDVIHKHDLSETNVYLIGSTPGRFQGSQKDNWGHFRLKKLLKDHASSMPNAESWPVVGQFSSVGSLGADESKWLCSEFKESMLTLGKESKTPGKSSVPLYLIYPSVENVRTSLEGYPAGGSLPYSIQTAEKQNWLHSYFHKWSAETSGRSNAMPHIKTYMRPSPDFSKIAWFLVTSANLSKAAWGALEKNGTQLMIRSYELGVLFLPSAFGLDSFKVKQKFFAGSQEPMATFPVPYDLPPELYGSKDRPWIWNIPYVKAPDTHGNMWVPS
#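 Signal: AlphaScreen proximity between streptavidin donor and anti-FITC acceptor beads on intact substrate. Reaction: Tdp1 1 nM, substrate 15 nM final, 5 min RT after 15 min compound preincubation.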
# DT40 TDP1 no CPT: qHTS for Inhibitors of human tyrosyl-DNA phosphodiesterase 1 (TDP1): qHTS in cells in absence of CPT; DT40 Tdp1-/- hTDP1 cells, no CPT, ATP luminescence, 48 h; Potency, µM (doses to about 46.2 µM), for the others: top-dose activity change, negative = growth inhibition, hits mostly inhibitors; hit rate 15% among 420,000; AID 686978, 2013; also: potency is read from the fitted curve at half-maximal effect; nearly all actives have a fitted effect of over 55% in size
#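 No-CPT arm: Tdp1-/-;hTDP1 DT40 cells (400/well) plus compounds, incubated ≥48 hr at 37 °C. Readout CellTiter-Glo luminescence.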
# DT40 TDP1 CPT: growth inhibition of DT40 Tdp1-/-;hTDP1 cells with camptothecin (screen for TDP1 inhibitors) | Potency, µM (series often up to 46.2 µM), inactives show at the highest dose activity change, negative = growth inhibition, most hits filed as inhibitors | hit rate 12% among 420,000 | chicken DT40 Tdp1-/-;hTDP1 cells + 20 nM CPT, ATP luminescence, 48 h; also: potency is read from the fitted curve at half-maximal effect; nearly all actives have a fitted effect of over 55% in size
#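 Cell growth measured by CellTiter-Glo luminescence after a minimum 48 h, 37 C compound exposure with 20 nM CPT in Tdp1-knockout DT40 cells stably expressing hTDP1, seeded 400/well; qHTS titration format.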
# Giardia kill: kills Giardia lamblia | hit rate 0.15% among 340,000 | Giardia lamblia trophozoite viability | AID 540267 | activity change, % at 7.66 µM, hits read low; in the data active = activity change below about -80%; inconclusive = between about -30% and that limit;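 also: parasites exposed to compound for two days anaerobically before the ATP read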
#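 Anaerobic 48 hrs incubation at 37 deg C of 100 trophozoites/well with test compounds; ATPLite 1-Step luminescence, 15-30 min RT, reports cellular ATP as viability.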
# IL-1B inflam inh: inhibitors of inflammasome signaling (IL-1 beta secretion). THP-1 LPS/ATP IL-1B secretion, AlphaLISA, 16 h; active compounds read low. activity change, % at 57.5 µM. hit rate 4.7% among 360,000. AID 743279; in the data active = activity change below about -50%; inconclusive = mostly about -30% to -49%
#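 THP-1 cells pretreated 1 hr with compounds (up to 57.5 uM final), then stimulated with LPS (250 ng/mL final) plus ATP (1.25 mM final); secreted IL-1B measured by AlphaLISA after 16 hr, decreased signal indicating inhibition.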
# ELG1 DNA repair: blocks ELG1-dependent DNA repair in HEK293T cells; HEK293T ELG1-luciferase reporter, luminescence, 16 h; DNA damage induced by 5-fluorouridine; Potency, µM (series often up to 46.1 µM), inactives show at the highest dose activity change, negative = inhibition, actives largely listed as inhibitors; hit rate 2.3% among 330,000; also: potency is read from the fitted curve at half-maximal effect; nearly all actives have a fitted effect of over 55% in size
#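 HEK293T cells expressing luciferase-tagged ELG1 (2,000/well) received 5-Fluorouridine plus compound or DMSO for 16 hr at 37 °C. Luciferase was read by ONE-Glo luminescence after 30 min at room temperature.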
# * marks the source's active call; other numbers are inactive results; ? = inconclusive; nt = no result shown; ! = repeats disagree; [ ] = another dose, or the depositor's remark. Unless noted, calls follow the shape of the dose curve; as a rule, active = well fitted curve in the direction sought with a large enough effect; inconclusive = small, poorly fitted or top-dose-only effect, or another doubt; inactive = no such curve, though single readings can be large; an effect the other way counts as inactive or inconclusive. % is scaled to controls: 0 for no effect and ±100 for the full control effect.
SMILES,TDP1 inh,DT40 TDP1 no CPT,DT40 TDP1 CPT,Giardia kill,IL-1B inflam inh,ELG1 DNA repair
OCCN1CCN(CCCN2c3ccccc3Sc3ccc(C(F)(F)F)cc32)CC1,5%,18µM*,16µM*,-12,-57*,-9%
COC(=O)C1=C(c2ccc(-c3ccccc3)c(F)c2)C[C@@H]2CC[C@H]1N2C(=O)NCCOc1ccccc1Cl,1%,?,?,-10,?,?
C=C1CC2C(CC[C@]3(C)C(=O)CCC23)[C@]2(C)C=CC(=O)C=C12 (stereo not given in full),9%,nt,nt,nt,nt,nt
CN1CCC23CCCC[C@H]2C1Cc1ccc(O)cc13 (stereo not given in full),10%[56.1 µM],nt,nt,nt,nt,nt
NP(=O)(Nc1ccccc1)Nc1ccccc1,nt,-7%,2%,-5,11,nt
Cc1cc(OCC(=O)N2CCC(C(=O)O)CC2)c2c3c(c(=O)oc2c1)CCCC3,nt,-6%,-6%,0,4,-29%
CN(C)c1ccc(N)cc1,26%,nt,nt,nt,nt,nt
CCCCCCCCCC[N+](C)(C)CCCCCCCCCC,2%,0.94µM*,1.3µM*,nt,nt,nt
Cc1ccc2c(Cl)cc(Cl)c(OCC(=O)N(C(C)C)C(C)C)c2n1,0%,18µM*,16µM*,4,0,26µM*
COc1ccc(-c2nc(CSCC(=O)N3CCN(c4ccc(F)cc4)CC3)c(C)o2)cc1,10%,8.2µM*,13µM*,nt,nt,nt
CC(=O)OC1CC(OC2C(O)CC(OC3C(O)CC(OC4CCC5(C)C(CCC6C5CCC5(C)C(C7=CC(=O)OC7)C(O)CC65O)C4)OC3C)OC2C)OC(C)C1OC1OC(CO)C(O)C(O)C1O (stereo not given),nt,1.8µM*,1.5µM*,-13,-80*,nt
CCCCCCn1c(=O)c(C(=O)Nc2cnccn2)c(O)c2ccccc21,0%,0.58µM*,0.82µM*,-1,0,?
COc1ccc(-n2nnnc2C(c2cccs2)N2CCC(n3c(=O)[nH]c4ccccc43)CC2)cc1 (stereo not given),nt,13µM*,12µM*,nt,-25,nt
CCCCCCCCC(c1nc2cc(C)c(C)cc2[nH]1)n1c(=O)c(-c2ccccc2Br)nc2ccccc21 (stereo not given),nt,?,-23%,nt,0,nt
CC[C@]1(c2cccc(O)c2)CCCCN(C)C1,9%[21 µM],nt,nt,nt,nt,nt
CCc1ccc(OCCCN=C(C)c2c(O)n(C)c(=O)n(C)c2=O)cc1,5%,18µM*,13µM*,-6,15,?
Oc1cccc(Cl)c1,4%,nt,nt,nt,nt,nt
CON(C)C(=O)Nc1ccc(Br)cc1,23%,nt,nt,nt,nt,nt
COc1ccc2ccc(O)c(CN3CC=C(c4ccccc4)CC3)c2c1,0%,18µM*,?,9,-16,8%
COc1cc(OC)cc(C(=O)Nc2nc(-c3nnn(-c4ccc(C)cc4)c3C)ns2)c1,0%,?,?,nt,nt,nt
COc1ccccc1-n1c(-c2ccc(C)cc2)nc2ccccc2c1=O,nt,12µM*,?,-2,1,2%
CN[C@H]1C[C@@H](N)[C@H](O)[C@@H](O[C@@H]2O[C@H](CO)[C@H](O)[C@@H]3OC4(O[C@H]23)O[C@H](C(N)CO)[C@H](O)[C@H](O)[C@H]4O)[C@@H]1O (stereo not given in full),nt,-14%,-5%,nt,nt,nt
CSCCC(c1nnnn1C(C)(C)C)N1CCC2(CC1)C(=O)NCN2c1ccccc1 (stereo not given),nt,?,?,nt,-10,nt
C[N+]1(C)C2CC[C@H]1CC(OC(=O)[C@@H](CO)c1ccccc1)C2 (stereo not given in full),6%,nt,nt,nt,nt,nt
Cc1cc(C(=O)CS(=O)(=O)c2ccccc2)cc(C)c1OC(=O)N(C)C,3%,18µM*,?,-17,34,?
SMILES,TDP1 inh,DT40 TDP1 no CPT,DT40 TDP1 CPT,Giardia kill,IL-1B inflam inh,ELG1 DNA repair
CC(C)[C@H](CO)Nc1nc(Nc2cccc(Cl)c2)c2ncn(C(C)C)c2n1,14%[56.1 µM],9.4µM*,9.4µM*,nt,nt,nt
Oc1ccc2c3c1O[C@H]1[C@@H](O)C=C[C@H]4[C@@H](C2)NCC[C@@]341,nt,-16%[92.5 µM],-19%[92.5 µM],nt,nt,nt
CCCCn1c(=O)c(C(=O)NCc2ccc(Cl)cc2)c(O)c2ccccc21,nt,?,-87%,-1,69,-19%
CCOc1cc2c(cc1OCC)-n1cccc1C(c1cccc([N+](=O)[O-])c1)NC2 (stereo not given),nt,18µM*,23µM*,20,-16,-6%
COc1ccc(OCC(=O)N2CCN(Cc3c[nH]c4ccccc34)CC2)cc1,-2%,3.7µM*,1.6µM*,2,-9,?
Cc1cccc(Oc2nc3c(C)cccn3c(=O)c2/C=C(\C#N)c2nc3ccccc3s2)c1,-11%,18µM*,?,nt,nt,nt
O=c1n(Cl)c(=O)n(Cl)c(=O)n1Cl,9%,3%,7%,nt,nt,nt
O=P(N1CC1)(N1CC1)N1CCc2ccccc21,nt,8.2µM*,7.3µM*,-10,30,nt
CCc1cc2c(cc1-c1csc(C/C(N)=N/O)n1)C(C)(C)CCC2(C)C,nt,18µM*,?,nt,-19,nt
CCCCC[C@H]1CCCCC[C@@H](O)C[C@@H](O)[C@@H](O)/C=C/C(=O)O1,nt,9.2µM*,10µM*,nt,-1,nt
CC(Cc1ccccc1)NCCn1cnc2c1c(=O)n(C)c(=O)n2C (stereo not given),nt,?,-29%[92.5 µM],nt,nt,nt
